High-throughput results (PubChem BioAssay)
IP6K1 inhibitor – Primary qHTS assay for small molecule inhibitors of Inositol hexaphosphate kinase 1 (IP6K1); Inositol hexakisphosphate kinase 1 (Homo sapiens), Q92551; IP6K1 kinase, ADP-Glo luminescence, 2 h; active compounds read low; activity change, % (series mostly up to about 58 µM); 140,000 compounds, 0.81% hits; AID 1645851, 2021; in the data active = activity change below about -25%
Target sequence (Q92551 whole entry, looked up): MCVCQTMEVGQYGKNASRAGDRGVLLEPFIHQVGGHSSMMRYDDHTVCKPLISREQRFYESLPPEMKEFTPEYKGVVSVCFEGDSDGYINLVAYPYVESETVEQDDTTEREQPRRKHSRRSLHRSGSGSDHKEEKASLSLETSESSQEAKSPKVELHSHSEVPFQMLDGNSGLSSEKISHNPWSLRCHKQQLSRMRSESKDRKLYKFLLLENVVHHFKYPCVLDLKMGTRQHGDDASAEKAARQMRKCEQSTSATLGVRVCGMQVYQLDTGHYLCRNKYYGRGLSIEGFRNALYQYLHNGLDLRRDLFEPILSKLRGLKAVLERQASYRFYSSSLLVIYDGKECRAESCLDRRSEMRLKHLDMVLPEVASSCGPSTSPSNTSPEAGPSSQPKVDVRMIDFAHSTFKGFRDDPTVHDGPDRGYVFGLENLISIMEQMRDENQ
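ADP-Glo luminescence measures ADP made by human IP6K1 during a 2 h RT reaction with ATP/IP6 (mix at 1.3 mM/130 uM); top library doses 57.5 and 19.1 uM final.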
SNCA viab count – GF-AFC viability counterscreen for inhibitors of alpha-synuclein gene (SNCA) expression | HEK-293-SNCA-luc viability, GF-AFC fluorescence, 24 h | Potency, µM (doses to about 57.1 µM), hits mostly cytotoxic | 150,000 compounds, 0.12% hits; note: nearly all actives have a fitted effect of over 30% in size
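Cytotoxicity counterscreen: after 24 h compound treatment of genome-edited SNCA-luciferase HEK-293 cells, live-cell protease substrate GF-AFC read by fluorescence after 30 min; activity scaled between DMSO (0%) and medium-only (-100%), curves Hill-fitted.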
KDM5B inh – Primary screen for KDM5B Histone Demethylases FDH-coupled qHTS; Lysine-specific demethylase 5B (Homo sapiens), Q9UGL1; KDM5B demethylase, FDH-coupled NADH fluorescence (FDH is formaldehyde dehydrogenase); Potency, µM (series often up to 57.7 µM), hits mostly inhibitors; 220,000 compounds, 2.6% hits; note: nearly all actives have a fitted effect of over 70% in size
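KDM5BΔAP (200 nM final) in 50 mM HEPES pH 7.5, 0.01% Tween-20 was preincubated 10 min at RT with compound over a concentration range. Substrate mix (H3K4me3 12.5 µM, α-KG 25 µM, Fe²⁺, ascorbate, NAD⁺, FDH) was added, and NADH fluorescence change over 30 min gave dose-response curves.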
SNCA expr inhib – Primary qHTS assay for inhibitors of alpha-synuclein gene (SNCA) expression. HEK-293 SNCA-luciferase knock-in, luminescence, 24 h. AID 1671194, 2021. 140,000 compounds, 0.17% hits. Potency, µM (top dose mostly 57.2 µM), usual class: inhibitors; note: nearly all actives have a fitted effect of over 45% in size
Each line names hits and unclear results; the compound was inactive in the other large screens. An excerpt weighted towards active compounds, which were near 2.8% of everything screened. Unless noted, calls come from the whole dose curve; as a rule, active = well fitted curve in the direction sought with a large enough effect; inconclusive = small, poorly fitted or top-dose-only effect, or another doubt; inactive = no such curve, though single readings can be large; an effect the other way counts as inactive or inconclusive.

COc1ccc(C(CNC(=O)COc2cccc(C)c2C)N2CCCCC2)cc1 (centres undefined)	none (no result: IP6K1 inhibitor, SNCA viab count, SNCA expr inhib)
COc1cccc2cc(-c3cc(=O)oc4cc(OC(=O)N5CCOCC5)ccc34)c(=O)oc12	none (no result: IP6K1 inhibitor, SNCA viab count, SNCA expr inhib)
Cc1ccc([S+](=O)([O-])NC2CCN(c3ccc4nnc(-c5ccccc5)n4n3)CC2)cc1	none (no result: SNCA viab count, KDM5B inh, SNCA expr inhib)
CCOc1ccc(-c2ccnc(N3CCOC(CN)C3)n2)cc1C(=O)O (centres undefined)	KDM5B inh 28.2µM
CCOC(=O)N1CCC(N[C@@H]2CC[C@@H]2NC(=O)c2ccccn2)CC1	KDM5B inh inconclusive
COc1ccc(C(=O)N2CCc3onc(-c4ccc(C(F)(F)F)cc4)c3C2)o1	KDM5B inh 10µM
Cn1ncc2c(C(=O)NCc3ccc4c(c3)OCO4)cc(-c3ccccc3F)nc21	none (no result: SNCA viab count, KDM5B inh, SNCA expr inhib)
COc1ccc(-c2ccnc(N[C@H]3CO[C@H]4[C@@H]3OC[C@@H]4NS(=O)(=O)c3cccs3)n2)cc1	KDM5B inh 14µM
Cc1ccc(Cl)cc1-n1nc(-c2c(C)nc3scc(CC(=O)NCC(C)C)n3c2=O)cc1C	KDM5B inh 22µM
Cc1nc(CN2CC3(CCN(C)C3)c3cc(C(=O)NCc4ccccc4)ccc32)cs1 (centres undefined)	KDM5B inh 35µM
COc1ccc(-c2nc3nccc(-c4ccsc4)n3n2)c(OC)c1	KDM5B inh 18µM
COc1ccc([S+](=O)([O-])c2nnn3c2nc(N2CCOCC2)c2ccccc23)cc1	KDM5B inh 79.4µM
COCCCn1c(C)cc(C(=O)N2CC(COC)C3(CCNCC3)C2)c1C (centres undefined)	KDM5B inh 32µM
COc1cc(OC)cc(-c2nc(C3CC(=O)N(c4ccc(OC)c(OC)c4)C3)no2)c1 (centres undefined)	KDM5B inh 28µM
O=C(CCC1CCN(c2cc(NC3CC3)ncn2)CC1)Nc1ccccc1	SNCA expr inhib inconclusive
O=C(Cc1c[nH]c2ccccc12)NCC(=O)N1CCCCCNC(=O)CC1c1ccccc1 (centres undefined)	none
CCCN1CCN(C(=O)C2CCc3ncc(-c4ccsc4)n3C2)CC1 (centres undefined)	KDM5B inh inconclusive
COCCN1C[C@@H]2[C@H](c3ccccc31)[C@@H](CO)[C@@H](c1ccccc1)N2C(=O)C1CC1	none (no result: SNCA viab count, KDM5B inh, SNCA expr inhib)
COc1ccc(-c2ccnc3nc(Cc4ccc(F)cc4)nn23)cc1OC	KDM5B inh 28µM
COC[C@@H]1CN(c2cnccn2)C[C@H]1C(=O)N1CCc2ccccc2C1	SNCA viab count inconclusive, KDM5B inh 20µM
CN(C)C(=O)NC1CCCN(c2ccc3nnc(-c4ccccc4)n3n2)C1 (centres undefined)	none (no result: SNCA viab count, KDM5B inh, SNCA expr inhib)
O=C(CCC1CCN(c2cc(NC3CC3)ncn2)CC1)NCCN1CCCCC1	SNCA expr inhib inconclusive
O=C(NC1CCN(c2cc(-c3cccs3)[nH]n2)C1)c1ccc(F)cc1F (centres undefined)	KDM5B inh inconclusive
O=c1[nH]c(C2CCCN(Cc3cccc(-c4ccsc4)c3)C2)nc2ccc(F)cc12 (centres undefined)	KDM5B inh inconclusive
Cc1cccc(-n2nc(-c3c(C)nc4scc(CC(=O)NC5CCCCC5)n4c3=O)cc2C)c1C	SNCA viab count inconclusive, KDM5B inh 25µM, SNCA expr inhib inconclusive
COc1cccc(NC(=O)c2cc3c(N4CCSCC4)nc(C)cn3n2)c1	KDM5B inh 28µM
COc1cccc([S+](=O)([O-])NC[C@@H]2CC[C@H]3C[C@@H]2C3(C)C)c1	SNCA viab count inconclusive, SNCA expr inhib 7.1µM
COC(=O)CNC(=O)c1cc(-c2cccc(C(F)(F)F)c2)c2nncn2n1	KDM5B inh 79µM
C/C(=C/C(=O)NS(=O)(=O)C(C)C)c1ccc(F)cc1	none (no result: IP6K1 inhibitor, SNCA viab count, SNCA expr inhib)
NC(=O)Cn1ccc2cc(OCC3CCN(c4cc(NC5CC5)ncn4)CC3)cnc21	KDM5B inh 39.8µM
Nc1n[nH]c(CNc2cc(-c3ccc(F)cc3)nc3ccnn23)n1	KDM5B inh 28µM
O=C(c1cnccn1)N1C[C@@H]2OCC(=O)N(CC3CCCCC3)[C@@H]2C1	KDM5B inh inconclusive
Cn1nccc1-c1cccc(CCOc2cnc3c(ccn3CC(=O)O)c2)c1	KDM5B inh inconclusive
O=C(/C=C/c1ccc(O)cc1)OC[C@H]1O[C@@H](O/C(=C\c2ccccc2)C(=O)O)[C@H](O)[C@@H](O)[C@@H]1O	none (no result: KDM5B inh, SNCA expr inhib)
COc1ccc(CCNC(=O)c2cc([N+](=O)[O-])cc([N+](=O)[O-])c2)cc1OC	none (no result: IP6K1 inhibitor, SNCA viab count, SNCA expr inhib)
CN1CCC2(C1)CN(CC1CCOCC1)c1ccc(C(=O)Nc3ccn(C)n3)cc12 (centres undefined)	KDM5B inh inconclusive
NC(=O)Cn1ccc2cc(OCC3CCN(C(=O)Oc4ccccc4Cl)CC3)cnc21	KDM5B inh 28.2µM
O=C(NCCc1cnc[nH]1)c1ccc(-c2ncc3cnc(-c4cccc(F)c4)cn23)cc1	KDM5B inh inconclusive
CCS(=O)(=O)c1ccc2oc([C@H]3CCN(Cc4c[nH]c5ccccc45)C3)nc2c1	KDM5B inh 32µM
COCCCNC(=O)C1CCCN(Cc2ccncc2)CCC(=O)NCC1 (centres undefined)	KDM5B inh 25µM, SNCA expr inhib inconclusive
CCOC(=O)c1ccc(N2CCN(CC3=CC(C)(C)Oc4ccc(OC)cc43)CC2)cc1	none (no result: SNCA viab count, KDM5B inh, SNCA expr inhib)
Fc1ccccc1-c1cc2c(cn1)CN(Cc1cccnc1)CCN2	KDM5B inh 32µM, SNCA expr inhib inconclusive
CCC1CCCCN1CCCNC(=O)CCc1cc2cc(OC)ccc2[nH]c1=O (centres undefined)	KDM5B inh 32µM
COc1ccccc1-c1cccc(C(=O)N2CCC[C@H]2C(=O)NCc2cccs2)c1	none (no result: KDM5B inh)
CN(C)CCOCC1(C)COc2ccc(C(=O)NCc3ccc(F)cc3)cc2N1 (centres undefined)	KDM5B inh 39.8µM
O=C(c1ccccc1)N1CCNc2cnc(Nc3cccc(F)c3)nc2C1	KDM5B inh inconclusive
CCOC(=O)C1(Cc2ccccc2F)CCCN(C(=O)c2ccc(-n3ccnc3)cc2)C1 (centres undefined)	none
O=C1c2cc(N3CCOCC3)nc(-c3ccc(F)cc3)c2CN1Cc1ccccc1	KDM5B inh 35µM
COc1cc2c(cc1OC)C(C[C@H]1CN(C(=O)c3ccccc3)CC[C@H]1CC(=O)O)=NCC2	none
CCn1c(=O)c2c(cc(C)n2C)n(CC(=O)Nc2c(C)cccc2C)c1=O	SNCA viab count 28.2µM, SNCA expr inhib inconclusive
CC(C)NC(=O)c1noc(-c2ccc[nH]c2=O)n1	none
CC(C)c1nc2nccc(-c3cccs3)n2n1	KDM5B inh 25µM
CCC(=O)N1CCc2c(sc3ncnc(Nc4ccccc4)c23)C1	KDM5B inh inconclusive
O=C(NC1CCC(O)CC1)c1ccc(-c2ncc3cnc(-c4cccc(F)c4)cn23)cc1 (centres undefined)	KDM5B inh 22.4µM
COc1ccc2nc3n(c2c1)[C@@H](CNCc1ccccc1)COC3	none
Cc1ccc2[nH]c(=O)c(CCC(=O)N(C)Cc3cn(C)nc3C)cc2c1	KDM5B inh 32µM
O=C(NCCCc1ccccc1)c1ccc2nnc(-c3ccc(Cl)cc3)n2c1	none (no result: KDM5B inh)
C[C@]1(CO)[C@H]2Cc3sc(-c4ccccc4)nc3[C@@H](CC(=O)N3CCOCC3)[C@]2(C)CC[C@H]1O	KDM5B inh inconclusive, SNCA expr inhib inconclusive
COc1ccc(C(=O)NC2CCN(c3cc(-c4cccs4)[nH]n3)CC2)c(C)c1	KDM5B inh inconclusive
